A selection: hits, their analogues and other compounds. The true share with any hit is near 3.3%.
BoNT A protease: inhibitors of Botulinum neurotoxin A light chain protease; multiplex microsphere protease substrate cleavage, flow cytometry; inhibition, % at 10 µM; 0.17% of 360,000 active; further: plate controls were buffer without enzyme for full effect and enzyme alone for no effect
MazEF act: increases E. coli MazEF RNase cleavage of RNA; activation, % at 20 µM; P0AE70; 0.32% of 350,000 active; FAM/BHQ RNA-DNA oligo cleavage fluorescence, 5 h; in the data active means activation above about 50%
Target sequence (P0AE70 whole entry, looked up): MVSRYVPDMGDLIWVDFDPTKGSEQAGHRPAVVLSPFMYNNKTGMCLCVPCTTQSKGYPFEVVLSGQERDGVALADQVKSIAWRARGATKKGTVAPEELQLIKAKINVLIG
PriA SSB inh: K. pneumoniae PriA-SSBct interaction inhibition; AlphaScreen SSBct-PriA binding, biotinylated peptide; inhibition, % at 33 µM; 0.6% of 430,000 active; AID 1272365; in the data active means inhibition mostly above about 37%, no sharp cut-off; inactive means mostly below about 20%;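 further: plate controls were negative control peptide for no effect and reference peptide for full effect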
Anthrax LF prot: anthrax lethal factor protease inhibition; AID 588501; multiplex microsphere protease cleavage assay, LF; 0.12% of 360,000 active; P15917; inhibition, % at 10 µM; further: plate controls were buffer without enzyme for full effect and enzyme alone for no effect
Bead autofluor: flagged as autofluorescent in microsphere protease counterscreen; 3.1% of 360,000 active; fluorescence intensity (concentration not given with the values); compound autofluorescence counterscreen, microsphere flow cytometry; stronger effect = higher value; in the data active means fluorescence intensity above about 16000; inconclusive means no clear call, values can overlap the other calls
BoNT F protease: blocks Botulinum neurotoxin F light chain protease; Multiplex microsphere protease cleavage assay, flow cytometry; inhibition, % at 10 µM; 0.22% of 360,000 active; in the data active means inhibition above about 35%, passing the limit was not always enough; inconclusive means no clear call, values can overlap the other calls; further: plate controls were buffer without enzyme for full effect and enzyme alone for no effect
The depositor's hits bear a star; ? = inconclusive; nt = not tested or not shown; ! = not confirmed by another sample. Unless noted, no stated cut-off is given here; in the data, active means inhibition above about 30%; inconclusive means no clear call, values can overlap the other calls; inactive means below that.

SMILES	BoNT A protease	MazEF act	PriA SSB inh	Anthrax LF prot	Bead autofluor	BoNT F protease
Cc1ccc(C)c(CN2C(=O)C3(OCCCO3)c3ccccc32)c1	-1	1	-39	-3	23436*	-2
CCC(OC(=O)CCc1nc2ccccc2[nH]c1=O)C(=O)c1ccccc1 (centres undefined)	-3	4	-2	-4	17407*	-8
COc1ccc(NC(=O)CC2C(=O)N(c3cccc(OC)c3)C(=O)N2CCC(C)C)cc1 (centres undefined)	4	-1	-9	1	19759*	-1
COC(=O)C1=C(C)Nc2ncnn2C1c1ccnn1C (centres undefined)	nt	nt	-18	nt	nt	nt
Cc1ccc(CNC(=O)c2ccccc2N)cc1	1	-5	-14	0	19203*	1
Cn1c(=O)c2c(nc(SCCN3CCOCC3)n2Cc2cccc3ccccc23)n(C)c1=O	0	-4	6	-5	19656*	0
CCOC(=O)Cn1c(-c2cccnc2Cl)nc2cc(Cl)c(Cl)cc21	?	3	-17	2	20399*	-2
COc1ccc(NC(=O)c2cc(-c3cccnc3)nc3c(C)c(C)ccc23)c(OC)c1	9	-10	2	0	17562*	9
Cc1nc(SC(C)c2ccccc2)[nH]c(=O)c1CC(=O)O (centres undefined)	nt	nt	20	nt	nt	nt
Cc1cccc(OCCCn2ccnc2)c1	?	3	-5	-2	21296*	-2
COc1ccc(-n2c(=O)[nH]cc(C(=O)O)c2=O)cc1	nt	nt	-1	nt	nt	nt
O=C(O)CCC(=NNc1ccccc1[N+](=O)[O-])c1cccs1	nt	nt	42*	nt	nt	nt
COc1ccc(CCNC(=O)Cn2c(-c3ccncc3)nc3ccccc32)cc1OC	nt	nt	-21	nt	nt	nt
COc1ccc(COc2ccsc2C(=O)Nc2ccc(Cl)cc2)cc1	1	25	-12	1	19044*	2
Cc1cc(C)n2nc(SCCC(=O)NCCc3ccccc3)nc2n1	3	-2	-3	-1	18555*	0
Cc1noc(C)c1CCl	nt	nt	7	nt	nt	nt
COCCCNC(=O)/C(C#N)=c1\s/c(=C\c2ccccc2OC(F)F)c(=O)n1CCCOC	0	98*	nt	-3	10334	-6
COc1ccccc1-c1ccc(=O)n(CC(=O)N2CCN(c3ccc(-c4ccccn4)nn3)CC2)n1	nt	nt	104*	nt	nt	nt
COc1cccc(N2C(=O)CC(N3CCC(C(N)=O)(N4CCCCC4)CC3)C2=O)c1 (centres undefined)	-8	-2	-11	-3	26152*	-10
Cc1ccc(C(=O)CSc2cccc3cccnc23)c(C)c1	nt	nt	17	nt	nt	nt
C=CCc1cc(OC)ccc1OCC(O)CN1CCN(c2ccc(OC)cc2)CC1 (centres undefined)	?	-4	30	-2	22414*!	-13
O=C(Cn1cnc2ccccc21)NCC#CCOc1cccc(C(F)(F)F)c1	nt	nt	1	nt	nt	nt
COc1ccc(N=Cc2c(NCc3ccccc3)nc3c(C)cccn3c2=O)cc1	nt	nt	8	nt	nt	nt
COC(=O)c1cccc(S(=O)(=O)N(Cc2ccco2)Cc2cc3cc(OC)c(OC)cc3[nH]c2=O)c1	0	8	-26	-2	10265	-1
C=CCc1cccc2cc(C(C)=O)c(=O)oc12	nt	nt	-3	nt	nt	nt
SMILES	BoNT A protease	MazEF act	PriA SSB inh	Anthrax LF prot	Bead autofluor	BoNT F protease
CCC(C)NC(=O)CSc1nc2ccsc2c(=O)n1-c1ccc(OC)cc1 (centres undefined)	1	7	-29	-3	4915	14
C=CCn1c(SCC(=O)c2cc(C)n(-c3ccccc3)c2C)nc2ccccc2c1=O	nt	nt	-5	nt	nt	nt
Nc1c(C(=O)NCC2CCCO2)sc(=S)n1Cc1ccccc1 (centres undefined)	nt	nt	3	nt	nt	nt
CCOC(=O)CC(=O)CSc1nc2c(sc(=S)n2-c2ccccc2)c(=O)[nH]1	?	-1	-10	0	21967*	3
Cc1cc(C)n(CCNC(=O)c2cc3n(n2)CCCO3)n1	nt	nt	-18	nt	nt	nt
O=C(NC1CCCC1)C(=O)N1CCN(c2ccc(F)cc2)CC1	nt	nt	-13	nt	nt	nt
O=C(NC12CC3CC(CC(C3)C1)C2)C1CCCN1C(=O)NC1CCCCC1 (centres undefined)	1	-3	-4	-4	3667	-3
COc1ccc2c(C)cc(SCC(=O)c3ccc4c(c3)OCO4)nc2c1	?	-26	-2	-3	23435*	1
O=C(NC1CCCCC1)C(c1cccnc1)N(C(=O)CCl)c1ccccc1Cl (centres undefined)	4	2	7	-1	2741	38*
Cc1ccc(CNC(=O)CCn2nc(-c3ccc(Cl)cc3)ccc2=O)cc1	2	-2	-8	-2	18881*	0
CC(C)(C)c1csc(N(CCC#N)CCC#N)n1	0	2	-14	-5	16153*	1
COc1ccc(-c2csc(NC(=O)c3ccc4ncsc4c3)n2)cc1OC	nt	nt	1	nt	nt	nt
